Test system: Plasmodium falciparum NF54-HGL (transmission to Anopheles stephensi)
Assay: percentage of barcode signal found in uninfected mosquitoes (transmission-blocking activity); higher = stronger blocking of transmission to mosquito, active = 80 or more
Settings: 10 µM; gametocyte preincubation time 24 h; readout time post-feed 8 days
Procedure: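 The mixture was fed to Anopheles stephensi in 96-well plates as blood meals tagged with DNA-barcoded Asaia bacteria. Eight days later, mosquitoes were classed infected or uninfected by luminescence (mean + 5 SD of unfed controls). Barcodes were quantified by Luminex MagPlex-TAG in the pooled uninfected and infected Asaia cultures, background-corrected, and the score is % of barcode signal in uninfected mosquitoes = 100*Iu/(Iu+Ii).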

| SMILES | percentage of barcode signal found in uninfected mosquitoes |
| --- | --- |
| COC(=O)Nc1nc2cc(C(=O)c3ccccc3)ccc2[nH]1 | 42.3% (inactive) |
| Cc1nc(-c2ccccn2)nc(N2CCC(Cc3ccccc3)C2)c1Cl (configuration not stated) | 78% (inactive) |
| Cc1nc(-c2cccc(NCc3ccccc3)c2)[nH]c1C | 2.32% (inactive) |
| CCC(Sc1nc2ccccc2o1)C(=O)Nc1nccs1 (configuration not stated) | -4.79% (inactive) |
| COc1ccc(Nc2ccccc2NC(=O)c2ccc(O)nc2)cc1 | 7.07% (inactive) |
| O=C(NCc1ccco1)N1CCN(Cc2ccc(Cl)s2)CC1 | 0.794% (inactive) |
| Cc1nc2ccccn2c1C(=O)NCc1ccc(Cl)cc1 | 48.8% (inactive) |
| Cc1cccc(NC(=O)c2cc(S(=O)(=O)N(C)c3ccc(F)cc3)ccc2Cl)n1 | 46.1% (inactive) |
| COc1ccccc1OCCCCn1c(C2CC2)nc2ccccc21 | 48.5% (inactive) |
| CCOc1ccccc1C(=O)Nc1cccc(-c2nc3ncccn3c2C)c1 | 78.8% (inactive) |
| O=C(NC1CC1)c1ccc(CSCc2ccccc2Cl)o1 | 36.9% (inactive) |
| Cc1ccc2nc(Cl)c(CNCc3cccs3)cc2c1 | 7.16% (inactive) |
| CCN(CC)S(=O)(=O)c1ccc(Cl)c(C(=O)Nc2ccc3nc(C)sc3c2)c1 | 86.1% (active) |
| FC(F)(F)c1nnc2ccc(Cl)nn12 | 20.5% (inactive) |
| O=C(c1[nH]nc2c1CCCC2)N1CCN(Cc2ccc3c(c2)OCO3)CC1 | 9.05% (inactive) |
| O=C(C(Cc1c[nH]c2ccccc12)NS(=O)(=O)c1ccc(Cl)cc1)N1CCCCC1 (configuration not stated) | 62.5% (inactive) |
| COC(=O)c1c(NC(=O)c2cc3ccccc3oc2=O)sc2c1CCN(Cc1ccccc1)C2 | 49.1% (inactive) |
| Cc1cc(C)cc(COc2ccc3c(C)c(CCC(=O)O)c(=O)oc3c2C)c1 | 1.73% (inactive) |
| Clc1ccc(CCNc2cc(-c3ccccc3)nc3ncnn23)cc1 | -1.04% (inactive) |
| COc1ccccc1CNC(=O)c1cc(C2CC2)nc2c1cnn2C(C)C | 62.8% (inactive) |
| CC(C)C(C(=O)Nc1ccc(S(=O)(=O)N(C)C)cc1)c1ccc(Cl)cc1 (configuration not stated) | 49.7% (inactive) |
| O=C(NCc1ccoc1)N1CCN(Cc2ccc3c(c2)OCO3)CC1 | 25.5% (inactive) |

Same assay, conditions: 20 µM; gametocyte preincubation time 24 h; readout time post-feed 8 days

| SMILES | percentage of barcode signal found in uninfected mosquitoes |
| --- | --- |
| CC(=O)N1CCc2cc3nc(C)cc(C)c3cc21 | 5.33% (inactive) |
| CC(C)(C)c1cnc(NC(=O)c2ccccc2O)s1 | 21.3% (inactive) |
| COc1cc(C(F)(F)F)nc2ccc(C)c(N)c12 | -0.0386% (inactive) |
| CNc1cc(C)nc(C2CN(C(=O)c3n[nH]c4ccccc34)CCO2)c1 (configuration not stated) | 35.5% (inactive) |
| Cc1ccc(-c2cc(C(=O)Nc3cccnc3)c3cc(Br)ccc3n2)cc1 | 42.5% (inactive) |
| c1cncc(NCc2ccc(-c3cc4ccncc4cc3OC3CCNCC3)s2)c1 | 99.4% (active) |
| COc1cc(NC(=O)Cc2nn(C)c(=O)c3ccccc23)ccc1Cl | 9.49% (inactive) |
| COc1cccc(OC)c1C(=O)Nc1ccc(Cl)c(-c2nc3ccccc3s2)c1 | 13.2% (inactive) |
| CCN(CC)CCCN1CCN(C(=O)c2cccc(-c3noc(C(F)(F)F)n3)c2)CC1 | 64.3% (inactive) |
| CC(=O)N(CCN(C(=O)c1ccc(F)cc1)c1ccccc1)c1ccccc1 | 1.19% (inactive) |
| NC(CC(=O)c1ccc(Cl)cc1Cl)C(Cl)(Cl)Cl (configuration not stated) | 86.9% (active) |
| CCC(Sc1nc2ccccc2o1)C(=O)Nc1nnc(C)s1 (configuration not stated) | -0.757% (inactive) |
| CC1(COc2ccc(N3CCC(Oc4ccc(OC(F)(F)F)cc4)CC3)cc2)Cn2cc([N+](=O)[O-])nc2O1 (configuration not stated) | 39.6% (inactive) |
| Cc1cc(NC(=O)c2ccc(Oc3ccc(Cl)cc3O)o2)no1 | 33% (inactive) |
| CCN(CC)C(=O)N1CCN(C)CC1 | 4.35% (inactive) |

— the supplement of paper PMC8726507
